# Assay outcomes deposited in PubChem BioAssay by Broad Institute.
# An excerpt weighted towards active compounds, which were near 3.2% of everything screened.
# CaV13 ICDI inh – Primary screen for inhibitors of IQ motif and Ca2+-dependent inactivation inhibitor domain binding in CACNA1D, Förster resonance energy transfer in living cells, …; AID 743397; inhibition, % at 12.3 µM; HEK cells, CFP/YFP FRET ICDI-IQ, plate reader, 10 min; percent FRET-ratio fall versus neutral wells; 340,000 compounds, 0.098% hits;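 active = mean replicate inhibition of at least 30% and at least 1% of replicates passing that level; inconclusive = only one of the two criteria is met; inactive = neither criterion is met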;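 note: 0% = median of the neutral control wells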
# GSIS activator – GLuc luminescence reporter in INS-1E cells, primary screen for activators of glucose-dependent secretion of insulin; 370,000 compounds, 0.61% hits; activation, % at 16.6 µM; INS-1E GLuc reporter insulin secretion, 2-3 h;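 active = lowest replicate activation of at least 40%, so every replicate reaches that level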;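 note: 0% = median of neutral control wells and 100% = median of IBMX positive control wells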
# DENV2 CPE rescue – inhibitors of DENV2 cytopathic effect. CPE inhibition, % at 9.99 µM. DENV2-infected cells, cytopathic effect rescue, plate reader. 350,000 compounds, 1.7% hits; in the data active = CPE inhibition above about 20%, passing the limit was not always enough; inconclusive = no clear call, values can overlap the other calls; tested in BHK-21 cells;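 note: 0% = median of neutral control wells and 100% = median of positive control wells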
# PGC1a acetyl inh – modulators of PGC1a acetylation | U2OS PGC1a acetylation, AlphaScreen anti-acetyl-lysine; with virally co-expressed GCN5 acetyltransferase | inhibition, % at 15.6 µM | 350,000 compounds, 0.17% hits;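 active = every replicate shows inhibition of at least 40%; inconclusive = mean inhibition at least 40% but some replicate below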;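 note: 0% = neutral control wells and 100% = positive control wells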
# ERAP1 inh – blocks human ERAP1 aminopeptidase activity | 340,000 compounds, 0.15% hits | recombinant ERAP1, Leu-AMC fluorescence, 60 min | inhibition, % at 10.7 µM;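 active = mean replicate inhibition of at least 30%, or all replicates individually reaching that 30% level; inactive = mean below 30% and not every replicate reaching it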;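 note: 0% = neutral control wells and 100% = L-leucinethiol positive control wells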
# rRNA inh HTS – inhibits bacterial ribosomal RNA function over humanized ribosomes; E. coli WT GFP vs humanized-ribosome RFP mutants, fluorescence, 24 h; active compounds read low; DMSO median 0, no signal -100; GFP signal change (wild-type ribosome), % (no concentration beside the values); 350,000 compounds, 1.6% hits; AID 720706;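 active = significant combined selectivity score with lowered wild-type GFP, culture density cut under 30%, mutant RFP and density less affected; inactive = any of these conditions unmet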
# Numbers without * were called inactive; ? = inconclusive; / = not tested or not shown.
SMILES,CaV13 ICDI inh,GSIS activator,DENV2 CPE rescue,PGC1a acetyl inh,ERAP1 inh,rRNA inh HTS
COc1ccc(CNC(=O)c2cnn3c(C(F)F)cc(C)nc23)cc1,/,80*,/,-7,/,/
CN1c2ccc(-c3ccccc3F)cc2[C@H]2[C@H](CCN2S(=O)(=O)c2ccc(F)cc2)[C@H]1CO,/,-28,65*,-8,/,-2
N/C(=N\OC(=O)Cc1ccc(Cl)cc1)c1cccnc1,-8,10,/,5,1,-11
Cc1ccc(-c2cnc3c(c2)C(=O)N([C@H](C)CO)C[C@H](C)[C@H](CN(C)C(=O)c2ccc(F)cc2)O3)cc1,/,-26,-6,1,3,-1
C[C@H](CO)N1C[C@H](C)[C@H](CN(C)Cc2ccc(C(=O)Nc3ccccc3N)cc2)Oc2c(NS(=O)(=O)c3ccccc3)cccc2C1=O,/,-7,-7,17,-1,0
N#Cc1ccccc1,/,7,30*,6,4,-7
CC=Cc1ccc2n(c1=O)C[C@H]1[C@H](CO)[C@@H](C(=O)NCCCN(C)C)[C@@H]2N1C(=O)c1ccccc1F (mixture of isomers),/,19,-1,/,4,3
C/C=C/c1ccc2c(c1)O[C@H](CN(C)C(=O)C1CCC1)[C@H](C)CN([C@@H](C)CO)S2(=O)=O,/,3,/,1,/,0
Oc1ccc(O)c(C=NNC(=S)NC2CC3CC2C2C=CCC32)c1 (stereo not drawn),-6,-11,3,-6,-2,-63
CCCNC(=O)C[C@@H]1CC[C@H]2[C@@H](COC[C@H](O)CN2C(=O)Nc2ccccc2OC)O1,/,-8,9,1,0,5
O=C(COC(=O)c1ccc(Cl)nc1)Nc1ccc(N2CCCCC2)cc1,-6,/,62*,/,0,/
Cc1ccc(S(=O)(=O)Nc2ccc3c(c2)C(=O)N([C@@H](C)CO)C[C@H](C)[C@H](CN(C)C(=O)Nc2ccc(F)cc2)O3)cc1,/,-10,8,6,4,-4
Cc1cc(C)c(OCC(=O)OCC(=O)N(C)C2CCS(=O)(=O)C2)c(C)c1 (stereo not drawn),-7,41*,-5,/,-5,14
COc1ccc(C(=O)NC(=S)Nc2ccc(CN3CCOCC3)cc2)cc1Br,-15,28,-4,10,-3,-22*
CN(C)CC(=O)N[C@H]1C=C[C@@H](CC(=O)NCCN2CCCCC2)O[C@@H]1CO,/,25,59*,-4,-1,5
COC(=O)[C@@H]1[C@@H](CO)[C@@H]2Cn3c(ccc(-c4ccncc4)c3=O)[C@@H]2N1Cc1cccc(F)c1,/,-1,-10,/,22,-1
CCn1c(SCc2ccc(F)cc2)nc2c(c1=O)SCC2,/,2,-4,12,2,-31*
Cc1ccc(-c2csc(NC(=O)c3cccc(C)c3)c2C(=O)O)cc1,-5,-9,-1,-2,5,-38*
COC(=O)/C=C/c1cccc([C@H]2[C@@H]3C=CC[C@@H](C)[C@@H]3C(=O)N2Cc2ccccc2)c1,-6,122,?,-1,/,-19*
Cc1cccc(N2CCN(C(=O)c3cccn4c(=O)c5c(C)c(C)sc5nc34)CC2)c1C,-9,156*,/,5,/,/
O=C(CSc1nc2ccccc2c(=O)n1Cc1ccccc1)NCc1ccco1,-5,81*,/,-5,/,/
C/C=C/c1ccc([C@@H]2[C@@H](CN(C)C(=O)CC)N(S(C)(=O)=O)[C@H]2CO)cc1,/,3,/,9,/,-2
Cc1cc(C)c(NC(=O)Nc2ccc3c(c2)OCO3)c(C)c1,/,7,2,8,-5,15
O=C(Nc1ccc(Cl)cc1)N1C[C@H]2[C@@H](c3ccccc31)[C@H](CO)N2C(=O)C1CC1,/,-17,-4,14,-2,-22
COc1ccc(S(=O)(=O)N(C)C[C@H]2Oc3ccc(NC(=O)CCCCCC(=O)Nc4ccccc4N)cc3C(=O)N([C@H](C)CO)C[C@@H]2C)cc1,/,-9,-2,-8,0,-3
SMILES,CaV13 ICDI inh,GSIS activator,DENV2 CPE rescue,PGC1a acetyl inh,ERAP1 inh,rRNA inh HTS
COc1ccc([C@H]2C/C=C\C[C@@H](c3ccc4c(c3)OCO4)NC(=O)[C@@H](c3ccccc3)CC(=O)N2)c(OC)c1,/,-2,/,/,/,-1
O=C(CCc1nc2ccccc2c(=O)[nH]1)N1CCCc2ccccc21,-4,3,53*,5,-1,6
C[C@@H]1C=C(C(=O)N2CCN(Cc3ccc4c(c3)OCO4)CC2)O[C@H](OCCCCO)C1,-5,/,21*,/,-3,7
Cc1ccc2[nH]c(C)c(CCNC(=O)c3c(N)no[n+]3[O-])c2c1,4,-3,-4,-2,-2,-35*
CC(C)(C)c1ccc(SC2=C[C@@]3(O)CC[C@@H](O)[C@@](Sc4ccc(C(C)(C)C)cc4)(C2=O)[C@H]3O)cc1,-10,-32,?,/,/,5
CCCN(C)C[C@H]1OCCCC[C@H](C)Oc2ccc(NS(=O)(=O)c3c(C)noc3C)cc2C(=O)N([C@@H](C)CO)C[C@H]1C,/,-11,32*,14,-4,-1
Cc1noc(C)c1NC(=O)NCC[C@H]1CC[C@H](NC(=O)Nc2cccc(F)c2)[C@@H](CO)O1,/,7,?,-9,-1,0
CCNC(=O)C[C@H]1CC[C@H]2[C@@H](COC[C@@H](O)CN2C(=O)Nc2ccc3c(c2)OCO3)O1,/,18,0,-1,2,4
C[C@@H]1CN([C@@H](C)CO)C(=O)Cc2cc(NC(=O)Cc3ccccc3)ccc2O[C@@H]1CN(C)S(=O)(=O)c1cn(C)cn1,/,20,9,3,/,1
C=CCN1C(=O)c2ccccc2Sc2ccc(C(=O)NCC(OC)OC)cc21,-4,-14,29*,3,0,-1
CS(=O)(=O)N1[C@@H]2c3ccc(-c4ccc(F)cc4)c(=O)n3C[C@H]1[C@H](CO)[C@H]2C(=O)N1CCOCC1,/,8,115*,/,/,1
C[C@@H]1CN([C@@H](C)CO)C(=O)Cc2cc(NC(=O)C3CCCCC3)ccc2O[C@@H]1CN(C)C,/,10,7,10,4,6
O=C(N/N=C/c1ccccc1F)C(=O)N1CCCCCC1,-3,-2,0,-7,3,3
O=C(NCC[C@@H]1CC[C@@H](NC(=O)c2cnccn2)[C@H](CO)O1)Nc1ccc(Cl)cc1,/,-15,9,-9,3,-12
CCN(CC(=O)Nc1cc(Cl)ccc1-n1cncn1)Cc1nc2ccccc2c(=O)[nH]1,-6,10,31*,6,1,-5
COc1cc(C(=O)NCc2cccc(Cl)c2)ccc1OCC(=O)N1CCOCC1,-5,-2,115*,/,-3,1
COC(=O)C[C@@H]1CC[C@H]2[C@@H](COc3ccc(NC(=O)c4ccc(C(F)(F)F)cc4)cc3C(=O)N2C)O1,/,-7,99*,-1,-4,-2
Cc1cc(-c2onc(C)c2C(N)=O)no1,-4,-2,8,-1,-1,3
CNc1nc(-c2ccccc2)[n+](-c2ccc(C)cc2)s1,-8,176*,/,/,/,/
